# Most compounds without a hit are left out; they make up all but 27% or so of the library.
# CYP2C9 inhib – blocks human cytochrome P450 2C9; P11712; CYP2C9 Supersomes, luciferin-H conversion, luminescence; inhibition, % at 5 µM; 96,000 compounds, 20% hits; AID 777;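 active = blocking of liver enzyme CYP2C9 beyond about 50% at 5 µM, limit read from the data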
# PTK2B oligo ant – blocks oligomerization of human Pyk2 in cells; Q14289; Q293 cells, Pyk2 FERM NanoBiT luminescence; hits give low values; z-score (the deposit names both 25 µM and 10 µM); 99,000 compounds, 0.83% hits;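 active = Z-score of -3 or lower, scaled per plate to the spread of control and sample wells; inactive = z-score above -3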;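 also: negative z-score means lost luminescence so less FERM oligomerization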
# Target sequence (Q14289 whole entry, looked up): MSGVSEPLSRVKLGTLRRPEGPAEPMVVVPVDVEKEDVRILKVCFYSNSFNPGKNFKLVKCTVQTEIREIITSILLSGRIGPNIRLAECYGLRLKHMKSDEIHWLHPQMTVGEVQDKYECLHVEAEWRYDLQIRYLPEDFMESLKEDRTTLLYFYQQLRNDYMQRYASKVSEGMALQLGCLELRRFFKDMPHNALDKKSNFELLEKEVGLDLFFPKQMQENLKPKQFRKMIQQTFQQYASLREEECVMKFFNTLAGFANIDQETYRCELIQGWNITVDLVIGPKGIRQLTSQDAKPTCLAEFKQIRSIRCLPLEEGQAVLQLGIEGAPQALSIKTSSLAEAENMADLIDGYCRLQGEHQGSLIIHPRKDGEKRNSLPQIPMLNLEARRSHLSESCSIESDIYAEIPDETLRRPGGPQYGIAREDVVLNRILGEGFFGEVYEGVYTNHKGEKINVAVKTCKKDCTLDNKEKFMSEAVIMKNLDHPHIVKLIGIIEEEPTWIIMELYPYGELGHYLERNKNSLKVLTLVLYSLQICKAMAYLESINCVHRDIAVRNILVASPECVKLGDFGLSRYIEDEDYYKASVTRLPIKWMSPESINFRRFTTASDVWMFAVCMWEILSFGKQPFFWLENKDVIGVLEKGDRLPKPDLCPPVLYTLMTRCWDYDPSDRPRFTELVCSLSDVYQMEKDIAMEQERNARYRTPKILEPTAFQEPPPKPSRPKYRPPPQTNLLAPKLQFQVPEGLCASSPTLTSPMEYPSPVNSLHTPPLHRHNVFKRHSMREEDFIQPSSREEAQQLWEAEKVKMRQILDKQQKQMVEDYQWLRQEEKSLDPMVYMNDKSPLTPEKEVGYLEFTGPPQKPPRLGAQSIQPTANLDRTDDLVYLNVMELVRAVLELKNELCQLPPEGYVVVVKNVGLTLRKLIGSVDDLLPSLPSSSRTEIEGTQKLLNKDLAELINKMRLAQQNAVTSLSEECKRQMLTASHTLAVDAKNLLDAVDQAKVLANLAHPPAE
# CYP2C19 activ – cytochrome P450 2C19 (human) activation. P33261. recombinant CYP2C19, luciferin-H EGE luminescence; hits give high values; 0 = fully inhibited enzyme, 1 = untreated enzyme. activation factor at 5 µM. 96,000 tested, under 10 active;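 active = activation factor of at least 2 at 5 µM in the primary screen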;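 also: 0 = wells with 2.5 mM tranylcypromine and 1 = vehicle-only wells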
# CYP2C9 act – CYP2C9 (human) activation; 96,000 compounds, 1.4% hits; recombinant CYP2C9, luciferin-H conversion, luminescence; hits give high values; factor 1 = untreated enzyme, 0 = blocked; AID 1024; activation factor at 5 µM; P11712;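 active = activation factor of 2 or more for CYP2C9 at a 5 µM dose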;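 also: 0 = sulfaphenazole-blocked wells and 1 = vehicle-only wells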
# Cav3 T inh – inhibitors of human Cav3.2 T-type calcium channel | O95180 | Cav3.2-expressing cells, Fluo-4 calcium fluorescence FDSS; hits give low values | B-score at 10 µM | 100,000 compounds, 4% hits;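 active = single-dose well whose peak fluorescence ratio is a statistical outlier from its plate by either plate-standardised score or position-corrected B-score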
# CYP2C19 inh – blocks human cytochrome P450 2C19; CYP2C19 Supersomes, luciferin-H EGE luminescence, 30 min; inhibition, % at 5 µM; 96,000 compounds, 21% hits;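 active = CYP2C19 inhibition above a set limit at 5 µM in the primary screen, cut at about 50% in these data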;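 also: plate controls were negative control wells for no effect and 2.5 mM tranylcypromine positive control for full effect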
# * hit, by the source's call; · = not tested or not shown.
SMILES,CYP2C9 inhib,PTK2B oligo ant,CYP2C19 activ,CYP2C9 act,Cav3 T inh,CYP2C19 inh
CC1=CC(C)(C)N2C(=O)C3(C(C#N)=C(N)Oc4cc(C)oc(=O)c43)c3cc(C)cc1c32 (stereo not drawn),·,-1.7,·,·,0.092,·
CCn1c(=O)cc(SCC(=O)Nc2cc(OC)c(OC)c(OC)c2)c2ccccc21,-188,-1,0.2,2.9*,-0.28,77*
Cc1noc2nc(-c3cccs3)cc(-c3nnc4n3CCCCC4)c12,14,·,1,0.9,·,2
CC(C)CCNC(=O)Cn1c(=O)oc2cc(S(=O)(=O)N3CCc4ccccc43)ccc21,83*,·,0.7,0.2,-2,34
COc1ccc(C2CC(=O)Oc3cc(O)cc(O)c32)cc1 (stereo not drawn),·,·,·,·,0.37,·
COC(=O)c1sc2ccccc2c1-n1cccc1C(=O)C(=O)Nc1ccc(OC)cc1,101*,-0.62,0.6,0,-2.3,42
O=C(c1cnccn1)N1CCN(S(=O)(=O)c2ccc3ccccc3c2)CC1,17,1.2,0.1,0.8,0.75,95*
CC(=O)c1c(C)nc2nonc2c1N,-9,0.37,1,1.1,·,-5
O=C(O)C1CCCCC1C(=O)NCCCCc1ccccc1 (stereo not drawn),44,0.19,1,0.6,0.09,4
O=C(CSc1nc2ccccc2c(=O)n1CCCC(=O)N1CCCC1)NCc1ccco1,43,-0.32,0.4,0.6,1.7,65*
Cn1c(N)c(C(=O)CCl)c(=O)n(C)c1=O,-6,·,1.1,1.1,-0.81,-9
COc1ccc2nc(N3CCC(C)CC3)c(C#N)cc2c1,12,0.64,0.8,0.9,-0.64,15
Cc1ccccc1Cn1c(-c2cncs2)nc2ccccc21,39,-1.3,0.2,0.6,-1.5,76*
COc1ccc2c(c1)O[C@H](c1ccc3c(c1)OCO3)[C@@H](OC(=O)N[C@H]1CCCc3ccccc31)C2=O,·,·,·,·,-0.78,·
Cc1nc2ccccc2n1C1CC(=O)N(Cc2ccccc2)C1=O (stereo not drawn),32,0.39,0.7,0.7,-2.2,31
COc1ccc(CCNc2ncnc3c2oc2ccccc23)cc1OC,39,-1.4,0.4,0.6,-2.8,57*
CCCOC(=O)c1c(NC(=O)CSc2nc(-c3ccco3)cc(C(F)(F)F)n2)sc(C(=O)OC)c1C,70*,0.91,0.8,0.3,-5.2*,22
Cc1cc(N2CCC(N(C)C3CCCC3)CC2)nc2cc(O)ccc12,4,·,0.9,1,·,14
Cc1ccc(NS(=O)(=O)c2cc(C(=O)NCCSC3CCCCC3)ccc2C)cc1,54*,-0.55,0.7,0.5,-4.5*,28
N#Cc1cc2c(nc1SCc1cccnc1)CCCC2,60*,-1.1,0.2,0.4,-1.9,78*
O=S(=O)(c1ccccc1)N(C1=NCCS1)S(=O)(=O)c1ccccc1,-17,-0.15,0.8,1.2,-0.022,20
COc1ccc(/C=C2\CCc3ccccc3C2=O)cc1Cn1cccn1,49,-2.5,0.2,0.5,-3.7*,78*
COCCN(CCOC)S(=O)(=O)c1ccc(C(=O)Nc2nnc(C3CC3)o2)cc1,13,-0.78,1.2,0.9,0.75,-20
COc1ccc(C(c2nnnn2Cc2ccc(F)cc2)N2CCN(c3ccccc3)CC2)cc1 (stereo not drawn),27,-3.4*,0.8,0.7,-5.8*,22
Cc1cccc(C)c1NC(=O)C/C(N)=N/O,11,0.7,0.9,0.9,-0.014,13
SMILES,CYP2C9 inhib,PTK2B oligo ant,CYP2C19 activ,CYP2C9 act,Cav3 T inh,CYP2C19 inh
CC1(C(=O)NCCCNc2ncc(C(F)(F)F)cc2Cl)C=CCN1C(=O)c1ccccc1 (stereo not drawn),·,·,·,·,-0.88,·
CN(C)c1ccc(C(=O)c2ccc(N(C)C)c(N)c2)cc1N,-51,-0.5,0.2,1.5,·,81*
Cc1ccc(N(CC(=O)NCc2ccncc2)S(C)(=O)=O)cc1,·,-0.02,·,·,0.63,·
Cc1cccc(OCCCC(=O)N2CCCc3ccccc32)c1C,16,0.2,0.2,0.8,-3,83*
COC(=O)C(C)N(C(=O)c1ccc(Cl)cc1)c1c(C)cccc1C (stereo not drawn),32,-0.41,0.6,0.7,-6.6*,36
O=C(NCC(=O)N(Cc1cccs1)C(C(=O)NC1CCCC1)c1ccncc1)c1ccco1 (stereo not drawn),72*,-0.12,0.4,0.3,0.53,61*
O=C(CC(c1ccccc1)c1cc(Br)ccc1O)NCCN1CCOCC1 (stereo not drawn),56*,-0.1,0.2,0.4,0.78,85*
COc1cccc(CNn2cnnc2)c1OCc1ccccc1F,30,0.6,0.2,0.7,0.057,76*
Cc1cc(OCc2nc(-c3cccs3)no2)cc(C)c1Cl,48,·,0.5,0.5,0.14,50*
COc1cccc(C(=O)Oc2cc(N)n(S(=O)(=O)c3ccc(C)cc3)n2)c1OC,76*,0.33,0.9,0.2,·,9
Cc1sc2ncnc(N3CCCCC3C)c2c1C (stereo not drawn),47,0.18,0.2,0.5,-0.047,79*
O=C(CCCc1nc(-c2ccccc2Cl)no1)NCc1cccnc1,1,2.9,0.4,1,0.31,61*
Cc1ccc(-c2nnn(CC(=O)Nc3ccccc3-c3ccccc3)n2)c(-n2cnnn2)c1,52*,-1.2,0.6,0.5,-0.36,36
Cc1cccc(OCC(=O)Nc2ccccc2N2CCCCC2)c1,65*,-1,0.1,0.3,-1.3,85*
Cc1ccc(C(=O)CSc2nc(N)cc(=O)[nH]2)cc1,-12,0.36,1.1,1.1,0.54,-12
O=C(Nc1ccc(F)cc1)C(c1ccccc1)N1CCN(C(=O)c2ccco2)CC1 (stereo not drawn),71*,-0.01,0.8,0.3,0.95,22
CC1(c2ccccc2)CC(c2ccccc2)=Nc2nonc2N1 (stereo not drawn),52*,-1.1,0.1,0.5,-2.5,94*
CC(=O)N1CCN(C(=S)c2ccc([N+](=O)[O-])cc2)CC1,2,-0.29,0.5,1,0.27,51*
CCc1nc(SCC(=O)N2CCCc3ccccc32)c2oc3ccccc3c2n1,74*,-2.5,0.6,0.3,-2.3,39
N=c1ccn(Cc2ccc(Cl)cc2Cl)cc1,11,0.37,1,0.9,-0.18,0
CC(=O)C1=C(O)CCC1=N,2,0.01,1,1,0.57,0
COc1ccc(-c2nc(CS(=O)CC(=O)NCCCN3CC(C)CC(C)C3)c(C)o2)cc1OC (stereo not drawn),12,0.45,1,0.9,1.1,-4
CC1CCN(S(=O)(=O)c2ccc(NC(=O)c3cccs3)cc2)CC1,96*,-1.4,0.2,0,-2.5,84*
CC(=O)N1c2ccccc2N(Cc2ccc(C)cc2C)C(=O)C1(C)C,81*,·,0.1,0.2,-8.3*,95*
O=C(CCCCn1c(=O)[nH]c2ccsc2c1=O)NCc1ccc2c(c1)OCO2,60*,·,0.9,0.4,0.57,11
CCCc1[nH]nc2c1C(c1ccncc1)C(C#N)=C(N)O2 (stereo not drawn),44,0.1,0.6,0.6,0.95,35
